About 79,000 compounds went through this panel and 15% of them were active in at least one assay; those are over-represented in the sample as a whole. Values without a mark were called inactive. Calls of active or inactive are those of the source. Rule as the data show it: active = growth inhibition above about 70%; inactive = the rest.
Tests used:
[1] = NCI Yeast Anticancer Drug Screen. Data for the rad50 strain (AID 155);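 also: 0% = growth of vehicle-only cultures of the same strain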; details: S. cerevisiae rad50 strain growth inhibition; at 50.0 µM; active compounds read high
In short: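 Compounds were tested on a yeast strain with an engineered DNA damage repair alteration; the reported value is growth inhibition normalised to vehicle treatment.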

[2] = NCI Yeast Anticancer Drug Screen. Data for the mec2-1 strain (AID 157); details: S. cerevisiae mec2-1 strain, at 50.0 µM, active compounds read high
In short: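 Test agents were screened against the mec2-1 yeast strain, with defined DNA repair or cell cycle alteration. Growth was scored as inhibition against vehicle-only controls.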

[3] = NCI Yeast Anticancer Drug Screen. Data for the sgs1 mgt1 strain (AID 161);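 also: 0% = growth of cultures given vehicle only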; details: S. cerevisiae sgs1 mgt1 strain, at 50.0 µM, active compounds read high
In short: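 Inhibition of yeast growth, normalised to vehicle-treated controls, is reported for a strain bearing genetic alterations in DNA damage repair.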

[4] = NCI Yeast Anticancer Drug Screen. Data for the cln2 rad14 strain (AID 165);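 also: 0% = growth equal to vehicle treated cultures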; details: S. cerevisiae cln2 rad14 strain, at 50.0 µM, active compounds read high
In short: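 Growth of compound-exposed yeast (cln2 rad14 genotype) measured and expressed as inhibition relative to vehicle.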

[5] = NCI Yeast Anticancer Drug Screen. Data for the bub3 strain (AID 167); details: S. cerevisiae bub3 mutant strain, at 50.0 µM, active compounds read high
In short: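 Growth of a checkpoint-deficient yeast mutant is measured after compound exposure. Values represent inhibition relative to vehicle.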

[6] = NCI Yeast Anticancer Drug Screen. Data for the mlh1 rad18 strain (AID 175); details: S. cerevisiae mlh1 rad18 strain growth inhibition; at 50.0 µM; active compounds read high
In short: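 In this whole-cell yeast screen, a strain with altered DNA damage repair is challenged with compound, and its growth is measured against matched vehicle-treated controls.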

Row | Compound | growth inhibition [1] | growth inhibition [2] | growth inhibition [3] | growth inhibition [4] | growth inhibition [5] | growth inhibition [6]
1 | Cc1cc(-c2ccccc2)cc(-c2ccccc2)[o+]1 | 2.3% | -2.55% | 2% | -23% | 1% | 4.25%
2 | CNc1ccccc1C(=O)O | -19.8% | -7.3% | 10.5% | -9.75% | -12.2% | 3.15%
3 | CNP1(N(C)C)=NP(NC)(N(C)C)=NP(NC)(N(C)C)=N1 (configuration not stated) | -13.9% | 12.9% | -10.6% | -6.85% | 6.6% | 10.4%
4 | CCOP(=O)(O)OCC.[Y] | 13.6% | 7.3% | 6.5% | -16.8% | 6.5% | 11.2%
5 | CCCCC[CH2][Sn](=[O])[CH2]CCCCC | 8.25% | 3.35% | -9.4% | -24.6% | 6.8% | -11.4%
6 | N#CC(C#N)=Cc1ccccc1O | -8.35% | -2.35% | -1.95% | -5.95% | -19.8% | -9.7%
7 | O=c1c2cc(Br)cc(Br)c2nc(CCCl)n1-c1ccc(O)c([N+](=O)[O-])c1 | -2% | 15.8% | -9.95% | 16.3% | -7.5% | -0.8%
8 | CC(=O)Nc1cc(Cl)c([N+](=O)[O-])cc1C | -14.9% | -4.15% | -12.4% | -79.1% | 0.75% | 11.6%
9 | [Cl][Pt][Cl].c1ccc([PH+](c2ccccc2)c2ccccc2)cc1.c1ccc([PH+](c2ccccc2)c2ccccc2)cc1 | -1.7% | 4.75% | -4.95% | -6.6% | -1.6% | -16.9%
10 | C=[CH][Sn]([CH]=C)([c]1ccccc1)[c]1ccccc1 | -7.5% | -12.8% | -14.2% | -0.65% | -26.8% | 12.3%
11 | CCCCCC(=O)c1c(O)cc2c(c1O)C(=O)c1c(O)cc(O)cc1C2=O | 10.2% | 2.25% | 6.1% | 10.3% | 8.35% | -5.7%
12 | COc1ccc2c(c1O)C1=CC(=O)CC[C@]13CCN(C)[C@H]3C2 | -14.1% | -38.3% | -14.2% | 6.15% | -15.2% | -10.2%
13 | CC1(C)OCC(CO)(Nc2nc(N3CC3)nc(N3CC3)n2)CO1 | -12.6% | 2.9% | 3.3% | -38% | 5.6% | -2.8%
14 | CN(C)C(=O)Oc1ccc([N+](=O)[O-])cc1OC(=O)N(C)C | 2.4% | -5.25% | 0.8% | -8.65% | 9.95% | -4.05%
15 | O=C(O)c1ccc([N+](=O)[O-])c([N+](=O)[O-])c1 | 22.2% | 4.95% | 32.9% | 7.05% | 10% | 24.6%
16 | Cc1c[nH]cn1.Cc1c[nH]cn1.Cc1c[nH]cn1.Cc1c[nH]cn1.Cc1c[nH]cn1.Cc1c[nH]cn1.N#CS.[Mn+2] | 6.1% | 4.3% | 4.35% | -4.8% | 4.1% | 5.05%
17 | C/C(CC(C)(C)N1CC1)=N\N | -19.7% | -12.8% | -7.75% | -20.1% | -7.95% | -8.95%
18 | Cc1ccc(OP(=O)(Oc2ccc(C)cc2)Oc2ccc(C)cc2)cc1.Cc1ccc(OP(=O)(Oc2ccc(C)cc2)Oc2ccc(C)cc2)cc1.Cc1ccc(OP(=O)(Oc2ccc(C)cc2)Oc2ccc(C)cc2)cc1.Cc1ccc(OP(=O)(Oc2ccc(C)cc2)Oc2ccc(C)cc2)cc1.[Cr+3].[O-][Cl+3]([O-])([O-])O | 0.95% | -2.2% | 0.15% | -3.05% | -4.35% | -3.55%
19 | CC(=O)c1cn(Cc2ccccc2)c2ccccc12 | 5.75% | -14.2% | -6.7% | -73.5% | -19.6% | -2.9%

Row | Compound | growth inhibition [1] | growth inhibition [2] | growth inhibition [3] | growth inhibition [4] | growth inhibition [5] | growth inhibition [6]
20 | [Cl][Sn]1([Cl])[CH2]CC[CH2][Sn]([Cl])([Cl])[CH2]CC[CH2]1 | 3.4% | 34% | -13.1% | 39.4% | -5.4% | 27.4%
21 | C=C(C(=C)P(=S)(C(C)C)C(C)C)P(=S)(C(C)C)C(C)C | -8.65% | -10.6% | 4.75% | 24.1% | -7% | -3.45%
22 | C[n+]1ccc2ccccc2c1-c1c2ccccc2cc[n+]1C | 27.4% | 3.65% | -2.55% | 18.9% | 3% | 6.05%
23 | O=P(N1CCNCC1)(N1CCNCC1)N1CCNCC1 | -20.1% | -11.8% | -1.35% | -42.5% | 5.45% | -20.2%
24 | [Cu].[NH2-].[NH2-].[NH2-].[NH2-] | -21.8% | -15.8% | -23.1% | -64.8% | -4.05% | -23.6%
25 | CC1(C)CC(N2CCCCC2)=CC(=[N+]2CCCCC2)C1 | -6.55% | -2% | 22.3% | 0.1% | -5.85% | -10.6%
26 | COc1ccc2c(c1O)C13C=C(OS(=O)(=O)c4ccc(C)cc4)C=CC1C(C2)N(C)CC3 (configuration not stated) | 40.3% | -4.2% | 34.9% | 13.9% | -1.85% | 3.55%
27 | Cc1c2ccccc2c(C)c2c1cc[n+]1ccccc21 | 14.1% | -1.35% | 15.2% | 0.05% | 1.05% | 1.8%
28 | O=C1OC(c2ccccc2)(c2ccccc2)C(=O)OC1(c1ccccc1)c1ccccc1 | 16.7% | -14% | 7.7% | 0.4% | 10.4% | 19.2%
29 | c1ccc(CN2C3c4ccccc4C2c2ccccc23)cc1 | -0.15% | -2.2% | -4% | -12.3% | -2.8% | 3%
30 | CNC1(c2ccc(F)cc2)CCCCC1 | -15.8% | -23.1% | -11.5% | 8.05% | -13.8% | -30.8%
31 | CCC1(O)CC(OC2CC(N(C)C)C(OC3CC(O)C(OC4CCC(=O)C(C)O4)C(C)O3)C(C)O2)c2c(cc3c(c2O)C(=O)c2c(O)ccc(O)c2C3=O)C1C(=O)OC (configuration not stated) | 88.8% (active) | 90.9% (active) | 90.5% (active) | 88.4% (active) | 90% (active) | 89% (active)
32 | Nc1nc(CC(N)C(=O)O)c[se]1 (configuration not stated) | 56.8% | 28.4% | 21.1% | 5.35% | 21.3% | 11%
33 | O=c1[nH]c2ccccc2c(=O)n1-c1ccco1 | 4.2% | -13.5% | -9% | -15.4% | -25.1% | -1.65%
34 | Cc1ccc(NC(=O)/C=C/c2ccc([N+](=O)[O-])cc2)cc1S(=O)(=O)F | -2.05% | 27.9% | 30% | -5.6% | 45% | 15.2%
35 | CCN(CC)C(=S)[S][Pb]([CH2]C)([CH2]C)[CH2]C | 3.5% | 9.25% | 30.2% | 16.9% | -1.35% | 10.2%
36 | CC(C)c1cccc(C(C)C)c1O | 22.2% | 26% | -21.9% | 3.5% | 10.9% | 12.9%
37 | COc1ccc(CCN)c(OC)c1 | -11.2% | 2.8% | -3.5% | -13.1% | -8.25% | -35.1%

From PubChem BioAssay (NCI)
